# Compound activity (PubChem)
# Only some compounds are listed: those with a hit (about 11% of all), similar ones and a draw of the others.
# HCV inhibitor = HCV inhibition; Huh7.5.1 HCVcc-Cre infection, luciferase reporter, 44 h; Potency, µM (doses to about 41.8 µM), without a hit: at the top dose activity change, negative = inhibition, actives largely listed as inhibitors; hit rate 3.4% among 340,000
#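 A cell-based infection assay in which seeded cells (1,000 per well) receive test compound after 4 h, are inoculated with HCVcc-Cre at approximately 0.5 moi, and are incubated 44 h before luminescence detection.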
# AMA1 RON2 block = AMA1-RON2 (P. falciparum) interaction inhibition; AlphaScreen AMA1-biotinylated RON2 peptide binding; Potency, µM (doses to about 58.2 µM), for inactives: top-dose activity change, negative = inhibition, hits mostly inhibitors; hit rate 0.2% among 360,000; AID 720542;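 further: 0% = vehicle wells and -100% = peptide control; nearly all actives have a fitted effect of over 45% in size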
#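 AMA1 (3D7) with his tag at 25 nM final met compounds first, then biotinylated RON2 peptide at 25 nM; detection used donor plus acceptor beads, 10 µg/mL apiece, read by AlphaScreen after 30 min at room temperature.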
# Pf growth 96h = inhibits malaria parasite growth, 96 h; P. falciparum luciferase reporter growth, 96 h; Potency, µM (highest dose often 28.7 µM), inactives show at the top dose activity change, negative = inhibition, most hits filed as inhibitors; hit rate 6.9% among 320,000; AID 504834
#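 Luminescence readout: decreased luciferase signal marks inhibited growth of reporter-expressing P. falciparum in infected red cells (2% hematocrit, 0.05% parasitemia final), exposed to compound two generations (96 h, 37 C, 5% CO2).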
# Pf growth 48h = inhibits P. falciparum growth in the first generation, 48 h. Potency, µM (series often up to 28.7 µM), for the others: top-dose activity change, negative = inhibition, most hits filed as inhibitors. hit rate 5.9% among 310,000. P. falciparum luciferase growth in erythrocytes, 48 h
#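 Compounds are pin-transferred into medium, infected erythrocytes (2% hematocrit, 0.1% parasitemia final) are added, and plates sit one parasite generation at 37 C in 5% CO2. Detection reagent is then added and luminescence measured.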
# Active calls of the source: *; ? = inconclusive; / = not tested or not shown; [ ] = remark or other dose. The call rests on the fitted dose curve; in most records, active means well fitted curve in the direction sought with a large enough effect; inconclusive means small, poorly fitted or top-dose-only effect, or another doubt; inactive means no such curve, though single readings can be large; an effect the other way counts as inactive or inconclusive. Unless noted, on the % scale 0 is the no-effect control and ±100 the full control effect; potency means the concentration at half of the fitted maximal effect.
SMILES,HCV inhibitor,AMA1 RON2 block,Pf growth 96h,Pf growth 48h
Cc1nc2ccc(NS(=O)(=O)c3c(C)c(C)cc(C)c3C)cc2s1,16µM*,1%,-19%,?
Cc1ccc(C(=O)Nc2ccc(Nc3ccccc3)cc2)c(Cl)c1,-28%,-12%,?,44%
CCCCCCn1c(CN2CCCCC2C)nc2c1c(=O)n(C)c(=O)n2C (stereo unspecified),25µM*,38%,?,-13%
COc1cc(SC)ccc1C(=O)NCCOc1c(C)cc(C)cc1C,/,7%,4.7µM*,13µM*
CC1CCN(c2c(NCC3CCC(C(=O)NC4CCCCCC4)CC3)c(=O)c2=O)CC1 (stereo unspecified),17%,-10%,?,?
COc1ccc(CNC(C)C(=O)Nc2ccc3ccccc3c2)cc1OC (stereo unspecified),-10%,-1%,-8%,-19%
OCCC1CN(Cc2c(F)cccc2Cl)CCN1C1CCCCC1 (stereo unspecified),2%,6%,?,-1%
CC(=O)N1CCN(c2ccccc2NC(=O)COc2cc(C)ccc2C(C)C)CC1,?,-6%,/,?
O=C(CN1CCN(c2ccccn2)CC1)N(c1ccccc1)c1ccc2ccccc2c1,-14%,-16%,5.2µM*,12µM*
O=C(CCS(=O)(=O)c1ccc(Br)cc1)Nc1ccc(Br)cc1F,-1%,8%,-4%,6%
CCC(O)C1CCN(C(=O)c2cc(COc3ccc4ncccc4c3)on2)CC1 (stereo unspecified),1.8µM*,1%,-5%,2%
O=S(=O)(c1ccc2oc3ccc(S(=O)(=O)N4CCCCC4)cc3c2c1)N1CCCCC1,8%,-14%,?,?
CCOC(=O)[C@@H]1[C@H]2COc3ccc(Br)cc3[C@@H]2N2C(=O)N(c3ccc(C(F)(F)F)cc3)C(=O)[C@]12C,3%,-5%,?,?
CCC(C)n1c(SCC(=O)Nc2cc(C)on2)nc2ccccc2c1=O (stereo unspecified),?,-3%,?,?
CCC1=NN(C(=O)c2cccc([N+](=O)[O-])c2)C(O)(c2ccc(C)cc2)C1 (stereo unspecified),-9%,57%,-24%,4.1µM*
CCCc1nc2ccccc2c(=O)n1/N=C/c1c(C)[nH]n(-c2ccc(C)cc2)c1=O,21%,3%,3.7µM*,-29%
C=CCn1c(CSc2nc3ccccc3s2)nnc1SCC(=O)NCc1ccccc1,-1%,-1%,10µM*,/
COc1ccc(CCC(=O)N2CCCSC2=Nc2ccc(C(C)=O)cc2)cc1,29%,-3%,?,7%
C/C(=N/O)c1ccccn1,20%,117%,0%,?
Cc1nn(-c2ccccc2)c2sc(C(=O)c3c(N)n(C)c(=O)n(C)c3=O)cc12,-18%,-17%,?,1.5µM*
Cn1ccc(-c2ccccc2)n1,15%,-8%,1.7µM*,4%
NS(=O)(=O)c1ccc(CCNS(=O)(=O)c2cccc(C(=O)O)c2)cc1,0%,-9%,-16%,4%
Cc1c(N/C(=N/S(=O)(=O)c2ccc(F)cc2)c2ccccc2)c(=O)n(-c2ccccc2)n1C,6%,18%,9%,-4%
CC(C)CCOc1ncnc2c1sc1nc3c(cc12)CSC(C)(C)C3,?,-3%,?,12µM*
CC(C)c1ccc(NC(=O)C2CCC(CNC(=O)[C@@H]3Cc4ccccc4CN3)CC2)cc1 (stereo partly specified),14µM*,-7%,-5%,?
SMILES,HCV inhibitor,AMA1 RON2 block,Pf growth 96h,Pf growth 48h
O=S(=O)([O-])CCC[N+]1(CC#Cc2ccccc2)CCCCC1,-4%,10%,0%,8%
O=C(Nc1ccc([N+](=O)[O-])cc1)C1CC1(c1ccccc1)c1ccccc1 (stereo unspecified),?,2%,?,12µM*
O=C(NCc1ccccc1)c1ncn[nH]1,24%,-15%,0%,70%
N#Cc1ccc(COC(=O)CC(NC(N)=O)c2ccc(Cl)cc2)cc1 (stereo unspecified),10%,3%,28%,11%
Cc1csc(NC(=O)CSc2nnc(CCNC(=O)c3ccc(Cl)c(Cl)c3)n2C)n1,5%,-3%,-4%,/
CC(C)Cc1nc(NCCN2CCOCC2)c(C#N)c2c1COC(C)(C)C2,-16%,-6%,/,12µM*
